These results are taken from PubChem BioAssay (NCATS).

“And” between values parts separate entries of the source, which are not always exact repeats. Equal values may be shown once. Results filed as inconclusive are left out. Unmarked numbers belong to inactive results. The source made the active and inactive calls. Unless noted, the call rests on the fitted dose curve; in most records, active means well fitted curve in the direction sought with a large enough effect; inconclusive means small, poorly fitted or top-dose-only effect, or another doubt; inactive means no such curve, though single readings can be large; an effect the other way counts as inactive or inconclusive.

Assay [1] addresses Cellular tumor antigen p53 (Homo sapiens) (UniProt P04637). Nature of the assay: Primary qHTS for small molecule compounds that upregulate eGFP-tagged delta133p53alpha (in N-terminal) cells. (AID 2060322). Further: nearly all actives have a fitted effect of over 75% in size. Further: potency means the concentration at half of the fitted maximal effect.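 On activation: series mostly up to about 56 µM; 0% = DMSO vehicle and 100% = reference activator.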 The note with it: NCI-H358 eGFP-delta133p53alpha fluorescence, 24 h; activation: stronger effect = higher value. An outline of the steps: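 NCI-H358 cells pre-induced 24 h with 10 ng/ml doxycycline to express N-terminal eGFP-delta133p53alpha, then dosed 24 h at 37C without doxycycline; fixed, Hoechst-stained, GFP intensity by laser scanning cytometry, normalized to DMSO (0%) and 57.5 uM 5-azacytidine (100%).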

Assay [2] is described as follows: BET inhibitor-based combinations targeting novel dependencies in MECOM-rearranged (r) AML: MV-4-11 cell line (AID 2202233). Further: nearly all actives have a fitted effect of over 45% in size. Further: potency means the concentration at half of the fitted maximal effect. The procedure, abridged:
(§1)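 Activity is given as area under the curve and as Z-AUC, mean-centred within each cell line. It comes from 11-point dose curves normalized to DMSO and empty wells. CellTiter-Glo luminescence was read after 48 hr drug exposure of 500 cells/well.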

Assay [3] is described as follows: BET inhibitor-based combinations targeting novel dependencies in MECOM-rearranged (r) AML: HNT-34 cell line (AID 2202234). Further: nearly all actives have a fitted effect of over 35% in size. Further: potency means the concentration at half of the fitted maximal effect. The procedure, abridged: as §1
Assay [4] is described as follows: BET inhibitor-based combinations targeting novel dependencies in MECOM-rearranged (r) AML: UCSD-AML1 cell line (AID 2202235). Further: nearly all actives have a fitted effect of over 40% in size. Further: potency means the concentration at half of the fitted maximal effect. The procedure, abridged: as §1
Assay [5] is described as follows: BET inhibitor-based combinations targeting novel dependencies in MECOM-rearranged (r) AML: AML-191 cell line (AID 2202236; further: nearly all actives have a fitted effect of over 35% in size; further: potency means the concentration at half of the fitted maximal effect). An outline of the steps:
(§2)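 Cells were plated at 500 per well and exposed to an 11-point dose series of each drug for 48 hr. Viability was measured by CellTiter-Glo luminescence, normalized to DMSO and empty-well controls, and summarized as AUC and per-cell-line Z-AUC.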

Assay [6] is described as follows: BET inhibitor-based combinations targeting novel dependencies in MECOM-rearranged (r) AML: AML-194 cell line (AID 2202237; further: nearly all actives have a fitted effect of over 40% in size; further: potency means the concentration at half of the fitted maximal effect). An outline of the steps:
as §2

For assay [7], the target named is Cellular tumor antigen p53 (Homo sapiens) (UniProt P04637). Nature of the assay: Primary qHTS for small molecule compounds that upregulate eGFP-tagged delta133p53alpha (in C-terminal) cells. (AID 2060324). Further: potency means the concentration at half of the fitted maximal effect. The procedure, abridged:
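In this qHTS, GFP-tagged delta133p53alpha levels are measured in fixed NCI-H358 cells after 24 h compound exposure at 37 °C. The cells are pre-induced with 100 ng/ml doxycycline, and signal is normalized to DMSO-treated wells as 0%.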
(In general: Quantitative high-throughput screening tests each substance at several concentrations.)

The target of assay [8] is Aldehyde dehydrogenase, mitochondrial (Homo sapiens) (UniProt P05091). Description: qHTS for Inhibitors of the Aldehyde Dehydrogenase Family (ALDH2) Validation screens (AID 2061302; active means well fitted inhibition curve with a large enough effect; title and protocol of this record describe different tests;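 further: plate controls were DMSO vehicle for no effect and maximal DPI positive control response for full effect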).

Chain of Cellular tumor antigen p53 (Homo sapiens) (P04637 whole entry, looked up): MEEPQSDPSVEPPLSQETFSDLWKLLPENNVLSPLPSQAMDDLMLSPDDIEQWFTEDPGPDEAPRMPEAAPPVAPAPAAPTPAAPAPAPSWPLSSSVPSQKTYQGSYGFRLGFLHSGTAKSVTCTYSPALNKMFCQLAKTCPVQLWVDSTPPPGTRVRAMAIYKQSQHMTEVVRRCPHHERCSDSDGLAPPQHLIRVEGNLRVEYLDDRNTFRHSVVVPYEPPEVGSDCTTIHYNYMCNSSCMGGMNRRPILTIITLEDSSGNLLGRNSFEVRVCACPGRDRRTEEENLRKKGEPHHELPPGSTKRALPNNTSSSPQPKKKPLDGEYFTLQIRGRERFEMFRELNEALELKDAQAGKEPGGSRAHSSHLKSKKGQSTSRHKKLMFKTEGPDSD

For the compound `O=C1CCc2ccc(OCCCCN3CCN(c4cccc(Cl)c4Cl)CC3)cc2N1`, in assay [1], the activation was -4.19%. The Potency in assay [2] is 16.6 µM (active); in assay [3] it was 20.9 µM (active); in assay [4], 23.5 µM (active); in assay [5], 23.5 µM (active); in assay [6], 26.3 µM (active).
As to `COc1cc2ncnc(Nc3cccc(Br)c3)c2cc1OC`, in assay [1], the activation was 29.9%. In addition, the Potency is 9.34 µM (active) in assay [2], 9.34 µM (active) in assay [3] and 20.9 µM (active) in assay [5].
In the case of `Cc1ccc(NC(=O)c2ccc(CN3CCN(C)CC3)cc2)cc1Nc1nc(-c2cccnc2)cs1`, the activation in assay [1] is 4.59%. For the same compound, the Potency in assay [3] is 5.25 µM (active). In addition, the Potency result in assay [4] was “inactive”.
`OC1CCC(Nc2ncc3nc(Nc4c(F)cc(F)cc4F)n([C@@H]4CCOC4)c3n2)CC1` (some centres undefined): in assay [1], the activation is 52.2%. The results for the Potency in assay [2] and in assay [5] were 20.9 µM (active) and 16.6 µM (active), respectively.
For the compound `Nc1ncnc2c1ncn2[C@@H]1O[C@H](COP(=O)(O)OP(=O)(O)OP(=O)(O)OP(=O)(O)OC[C@@H]2O[C@H](n3cnc4c(N)ncnc43)[C@@H](O)[C@H]2O)[C@@H](O)[C@H]1O`, the Potency entry in assay [7] and in assay [8] was “inactive” in each case.
For the compound `CC[C@H](C)n1cc(C)c2c(C(=O)NCc3c(C)cc(C)[nH]c3=O)cc(-c3ccc(N4CCNCC4)nc3)cc21`, the activation in assay [1] was -13%. Also, in assay [2], the Potency was 18.6 µM (active). Further, the Potency entry in assay [6] is “inactive”.
As for `O=C(NCCCNc1nc(Nc2cccc(NC(=O)N3CCCC3)c2)ncc1I)c1cccs1`, the activation in assay [1] is 9.72%. Further, the values for the Potency in assay [2] and in assay [4] were 0.662 µM (active) and 5.25 µM (active), respectively.
As for `CCc1c(O)cc(O)c(C(=O)c2ccc(OCCN3CCOCC3)c(OC)c2)c1CC(=O)N(CCOC)CCOC`, the activation in assay [1] was 38.5%. The figures for the Potency in assay [3] and in assay [4] were 0.662 µM (active) and 0.263 µM (active), respectively.
Turning to `C[N+]1(CCCCC[N+]2(C)CCCC2)CCCC1`, the Potency entry in assay [7] and in assay [8] was “inactive” throughout.
In the case of `COc1ccc(CC2SC(=O)NC2=O)cc1C(=O)NCc1ccc(C(F)(F)F)cc1` (centres undefined), the activation in assay [1] was -5.55%. The Potency entry in assay [4] and in assay [6] was “inactive” each time.
Turning to `Nc1nc(N)c2nc(-c3cccc(O)c3)c(-c3cccc(O)c3)nc2n1`, the figures for the Potency in assay [1] and in assay [5] were 24.3 µM (active) and 18.6 µM (active), respectively. Moreover, the Potency entry in assay [3], in assay [4] and in assay [6] was “inactive” throughout.
With `CCCCCCCCCCCCCCCCCCN(CCCCCCCCCCCCCCCCCC)CCCN(CCO)CCO`, the Potency result in assay [7] and in assay [8] was “inactive” in each case.
Turning to `O=C(/C=C/N1C[C@H]2C[C@@H]1CN2c1ccccn1)c1ccccc1O`, the activation in assay [1] is 21.2%. Also, the Potency result in assay [4], in assay [5] and in assay [6] was “inactive” throughout.
Regarding `Cc1ccc(O)c(N=Nc2ccccc2)n1`, the Potency entry in assay [7] and in assay [8] was “inactive” each time.
For the compound `Nc1ccn([C@H]2O[C@H](CO)[C@@H](O)C2(F)F)c(=O)n1`, the Potency entry in assay [7] and in assay [8] was “inactive” each time.
Take `CCN(CC)CCCC(C)Nc1nc(C)cc(Nc2ccc3nc(C)cc(N)c3c2)n1` (centres undefined): the activation in assay [1] is 4.87%. Besides, the Potency in assay [2] was 29.5 µM (active). The Potency entry in assay [4], in assay [5] and in assay [6] was “inactive” in each case.
`O=[N+]([O-])c1ccc2c(c1)S(=O)(=O)C=C2`: the Potency in assay [7] was 30.1 µM (active).
Same read-out and setting: with `CN=c1nc(-c2ccccc2)n(-c2ccccc2)s1` the entry was “inactive”.
For the compound `S=P(N1CC1)(N1CC1)N1CC1`, in assay [1], the activation is 31.6%. The Potency in assay [2] was 20.9 µM (active); in assay [5], 26.3 µM (active). Also, in assay [4], the Potency entry is “inactive”.
Consider `COc1cc2ncn(-c3cc(OCc4ccccc4S(C)(=O)=O)c(C#N)s3)c2cc1OC`, for which, in assay [1], the activation is -10.5%. The Potency entry in assay [2], in assay [3], in assay [5] and in assay [6] was “inactive” throughout.
Consider `N=c1c[n+](N2CCOCC2)[n-]o1`, for which the Potency result in assay [7] and in assay [8] was “inactive” in each case.
Turning to `COC(c1ccccc1)(c1ccccc1)[C@H](Oc1nc(C)cc(C)n1)C(=O)O`, the activation in assay [1] was -19.8% and -2.24%. Also, the Potency entry in assay [2], in assay [3], in assay [4] and in assay [6] was “inactive” throughout.
In the case of `N#CC(c1ccc(Cl)cc1)c1c(Cl)cc(-n2ncc(=O)[nH]c2=O)cc1Cl` (centres undefined), the activation in assay [1] is -23%. Moreover, the Potency result in assay [2] and in assay [6] was “inactive” in each case. Also, the Potency in assay [5] is 16.6 µM (active).
In the case of `Clc1ccc(COC(Cn2ccnc2)c2ccc(Cl)cc2Cl)c(Cl)c1` (centres undefined), the activation in assay [1] is -18.8%. In addition, the Potency in assay [3] is 16.6 µM (active); in assay [6], 26.3 µM (active). Moreover, the Potency entry in assay [4] is “inactive”.
Regarding `CCCCCCCc1ccc(CCc2cccc(O)c2C(=O)O)cc1`, in assay [1], the activation is -21.9% and 7.82%. In assay [6], the Potency result was “inactive”.
As to `O=C(c1ccc(F)cc1)N1CCC[C@H](c2nc(-c3ccc(F)cc3)no2)C1`, the activation in assay [1] is 6.17%. For the same compound, the Potency in assay [2] was 18.6 µM (active). Further, the Potency entry in assay [4] and in assay [6] was “inactive” throughout.
